These results are taken from PubChem BioAssay (NCI).

This is part of a sample that, as a whole, favours compounds with a hit. Of some 83,000 tested, about 20% had one in any assay.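 Note: values are percent growth. 100 is the growth of untreated cells, values between 100 and 0 indicate rising inhibition; between -100 and 0 indicates cell death.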 Calls of active or inactive are those of the source. Rule for the calls: active = growth percent below 10; inactive = the rest.

This assay has as its system IGROV1 ovarian. Put plainly: NCI-60 one-dose screen, 48 h (100 = growth as untreated, 0 = no growth, -100 = all killed). The settings on record: 10 µM unless noted.
Consider `O=C(COc1ccc(/C=C2\SC(=O)NC2=O)cc1)Nc1ccc(C(=O)/C=C/c2cc3ccccc3nc2Cl)cc1`, for which the growth is 71.4% (inactive).

Take `CC(C)Sc1nc(NC2CC2)c(C#N)c(-c2ccccc2)n1`: the growth is 19.8% (inactive).

In the case of `O=C(COc1cccc2cccnc12)Nc1ccc(C(=O)/C=C/c2ccc(Cl)cc2)cc1`, the growth is 88.8% (inactive). `Oc1ccc(CSc2nnc(-c3ccc(Br)cc3)n2-c2ccccc2)c2cccnc12`: the growth is 18.9% (inactive).

Regarding `COc1ccccc1N1CCN(C2=NN=C(c3cccc(Cl)c3)c3ccccc3C2)CC1`, the growth was 21.4% (inactive).

For the compound `O=C1/C(=C/c2ccc([N+](=O)[O-])cc2)SC(=Nc2ccccc2)N1Nc1ccccc1`, the growth was 61.9% (inactive). For `COc1ccc([C@H]2c3[nH]c4ccccc4c3C[C@@H]3C(=O)N(C4CCN(Cc5ccccc5)CC4)CC(=O)N23)c(OC)c1`, the growth was 50.6% (inactive). For `CC1OC(O[C@@H]2[C@H](O)C(CO)OC(O[C@H]3COC(O[C@H]4CC[C@]5(C)[C@H]6CC[C@]78OC[C@@]9(CCC(C)(C)C[C@H]97)[C@H](O)C[C@@]8(C)[C@]6(C)CC[C@H]5C4(C)C)[C@@H](OC4OC(CO)[C@@H](O)[C@@H](O)[C@@H]4O)[C@@H]3O)[C@H]2OC2OC[C@@H](O)[C@@H](O)[C@@H]2O)[C@@H](O)[C@@H](O)[C@H]1O` (some centres not stated), the growth is -66.3% (active). As for `N#Cc1c(-c2cccs2)cc(-c2cnccn2)nc1SCC(=O)NNC(=S)Nc1ccc(F)cc1`, the growth was 106% (inactive). With `O=C1NC(=O)c2c1c1c3ccccc3ccc1c1[nH]c3ccccc3c21`, the growth is 9.53% (active).

Turning to `COc1ccc(-c2ccc3c4c(cccc24)C(=O)N(N2C(=O)c4cccc5cccc(c45)C2=O)C3=O)cc1`, the growth is 92.4% (inactive). Take `NS(=O)(=O)c1ccc(Nc2nc(N/N=C/c3ccc(C(F)(F)F)cc3)nc(Nc3ccccc3)n2)cc1`: the growth was 31.2% (inactive).

For the compound `COc1cc(CNC(=O)/C=C/c2ccccc2)ccc1OCC(=O)NO`, the growth is 98.1% (inactive). The figure for `NS(=O)(=O)c1ccc(Nc2nc(N/N=C/c3ccc(F)cc3)nc(Nc3ccccc3)n2)cc1` is 43.5% (inactive).

For the compound `C=C1C(=O)O[C@@H]2C[C@@H](C)[C@H](OC)CC(=O)[C@](C)(OC(C)=O)C[C@H](OC(=O)/C(C)=C\C)[C@@H]12`, the growth is 90.1% (inactive). As for `O=C(c1ccc(O)cc1)[C@@H]1[C@@H]2CCCN2[C@@]2(C(=O)N(C(=O)c3ccc(F)cc3)c3ccccc32)[C@H]1c1ccc(F)cc1`, the growth is 63.1% (inactive). For the compound `Cc1ccc(-n2cc(/C=C/C(=O)c3ccc(S(C)(=O)=O)cc3)c(-c3ccc(S(C)(=O)=O)cc3)n2)cc1`, the growth is 69.2% (inactive). With `Cc1ccc(Cc2cnc(NC(=O)/C(C#N)=C/c3ccc(-c4ccc(Cl)cc4)o3)s2)cc1`, the growth was 86.8% (inactive). For the compound `C=C(C)C(=O)O[C@H]1C[C@@]2(C)OC(=CC2=O)/C(C)=C\[C@H]2OC(=O)C(=C)[C@H]12`, the growth is 7.34% (active).

`CCN(CC)CCN1C(=O)c2c(c3c4cc(Br)ccc4[nH]c3c3ccc4ccccc4c23)C1=O`: the growth is -83.7% (active).

`Oc1ccc(CSc2nnc(-c3ccc(Oc4ccccc4)cc3)o2)c2cccnc12`: the growth was 26.1% (inactive). For the compound `O=C1c2c(c3c4cccnc4[nH]c3c3ccc4ccccc4c23)C(=O)N1CCN1CCOCC1`, the growth is 57.7% (inactive). `O=c1[nH]c(CCl)nc2c1cnn2-c1ccccc1`: the growth was 95.9% (inactive). Take `C=C1C(=O)O[C@@H]2/C=C(/C)C3=CC(=O)[C@@](C)(C[C@H](OC(=O)/C(C)=C\C)[C@@H]12)O3`: the growth was 19% (inactive). As to `O=C1CC2(CCOCC2)Oc2ncccc21`, the growth is 8.85% (active). For `O=C(Nc1ccc(F)cc1)c1cc(-c2ccc(F)cc2F)ccc1O`, the growth was 14.7% (inactive).

As for `COc1ccc(/C=N\NC(=O)c2ccc3nc(-c4ccc(Br)cc4)[nH]c3c2)cc1`, the growth is 20% (inactive). Regarding `O=C(O)c1ccc(-n2cc(CNc3ccc(Cl)cc3)c(-c3ccc(F)cc3)n2)cc1`, the growth is 102% (inactive). Regarding `COc1cc(/C=N/n2cnc3oc(-c4ccccc4)cc3c2=N)cc(CN2CCCC2)c1O`, the growth was -62.8% (active). Regarding `CCOC(=O)c1c(NCC(=O)Nc2cccc(Cl)c2)sc2c1CCCC2`, the growth was 50.6% (inactive).

For `Cc1ccc(-c2csc(N/N=C/c3nc4ccccc4n3C3CC3)n2)cc1`, the growth was 57.8% (inactive). With `C#C[C@]1(O)CC[C@H]2[C@@H]3CC=C4c5sc(Nc6cccc(C)n6)nc5CC[C@]4(C)[C@H]3CC[C@@]21C`, the growth is 45.5% (inactive).
